Data as given in the supplement of paper PMC10849652.
Of roughly 7,900 targets only a part is listed; those with a hit were picked by preference. About 0.6% of all pairs of compound and target were hits. A number with no mark means an inactive call.

How the values were obtained:
Assay in all cases: log2 fold change, soluble protein after heating vs DMSO (PISA); higher = thermal stabilisation; K562 cells, 10 uM, 30 min; active = over 0.2 and 3.5 SD of the protein, either way, in both replicates (recomputed)
[1] = compound: CN1CCN(CCOc2cc(OC3CCOCC3)c3c(Nc4c(Cl)ccc5c4OCO5)ncnc3c2)CC1 [saracatinib]
Outline: (§1)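 Soluble protein was quantified by TMTpro 16plex LC-MS/MS after channel sums were equalised. It was obtained as the supernatant after 21,000xg for 90 min from pooled aliquots of K562 cells (2×10^6 cells/mL, 10 μM compound, 30 min) heated for 3 min across 48°C-58°C and extracted in PBS with 0.5% NP-40 at 4°C. Thermal stability values are relative to control samples and come from duplicates. They are given as log2 fold changes.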

[2] = compound: CN1CCN(c2nc(C3=C(c4c[nH]c5ccccc45)C(=O)NC3=O)c3ccccc3n2)CC1 [sotrastaurin]
Outline: as §1

[3] = compound: CN1CC[C@H](c2c(O)cc(O)c3c(=O)cc(-c4ccccc4Cl)oc23)[C@H](O)C1 [alvocidib]
Outline: as §1

[4] = compound: CN1CCc2c(c3ccccc3n2Cc2ccc(C(=O)NO)cc2)C1 [Tubastatin A]
Outline: as §1

[5] = compound: CNC(=O)C1=CC=CC=C1NC2=NC(=NC=C2Cl)NC3=C(C=C(C=C3)N4CCOCC4)OC
Outline: as §1

[6] = compound: CNC(=O)c1ccc(Nc2ncc(C(F)(F)F)c(NCc3nccnc3N(C)S(C)(=O)=O)n2)cc1 [defactinib]
Outline: as §1

[7] = compound: CNCc1ccc(-c2[nH]c3cc(F)cc4c3c2CCNC4=O)cc1 [rucaparib]
Outline: as §1

[8] = compound: CNc1nc(-c2ccc3c(N)n[nH]c3c2)cc(N2C[C@@H](C(=O)NC3CCCCC3)CC[C@H]2C)n1
Outline: as §1

[9] = compound: COC(=O)N[C@@H](C)CNc1nccc(-c2cn(C(C)C)nc2-c2cc(Cl)cc(NS(C)(=O)=O)c2F)n1 [encorafenib]
Outline: as §1

[10] = compound: COC(=O)[C@H](CCSC)NC(=O)C1=C(C=C(C=C1)NC[C@H](CS)N)C2=CC=CC=C2
Outline: as §1

Sequence of UniProt Q14493 (Q14493 whole entry, looked up): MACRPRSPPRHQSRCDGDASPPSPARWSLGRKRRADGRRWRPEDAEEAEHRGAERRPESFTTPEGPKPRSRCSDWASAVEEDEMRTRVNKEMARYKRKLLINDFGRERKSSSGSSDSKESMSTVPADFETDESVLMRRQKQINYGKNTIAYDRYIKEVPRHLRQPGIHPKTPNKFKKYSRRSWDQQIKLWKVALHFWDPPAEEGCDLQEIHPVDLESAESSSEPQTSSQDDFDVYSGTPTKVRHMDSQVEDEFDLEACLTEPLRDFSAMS
Sequence of UniProt O15027 (O15027 whole entry, looked up): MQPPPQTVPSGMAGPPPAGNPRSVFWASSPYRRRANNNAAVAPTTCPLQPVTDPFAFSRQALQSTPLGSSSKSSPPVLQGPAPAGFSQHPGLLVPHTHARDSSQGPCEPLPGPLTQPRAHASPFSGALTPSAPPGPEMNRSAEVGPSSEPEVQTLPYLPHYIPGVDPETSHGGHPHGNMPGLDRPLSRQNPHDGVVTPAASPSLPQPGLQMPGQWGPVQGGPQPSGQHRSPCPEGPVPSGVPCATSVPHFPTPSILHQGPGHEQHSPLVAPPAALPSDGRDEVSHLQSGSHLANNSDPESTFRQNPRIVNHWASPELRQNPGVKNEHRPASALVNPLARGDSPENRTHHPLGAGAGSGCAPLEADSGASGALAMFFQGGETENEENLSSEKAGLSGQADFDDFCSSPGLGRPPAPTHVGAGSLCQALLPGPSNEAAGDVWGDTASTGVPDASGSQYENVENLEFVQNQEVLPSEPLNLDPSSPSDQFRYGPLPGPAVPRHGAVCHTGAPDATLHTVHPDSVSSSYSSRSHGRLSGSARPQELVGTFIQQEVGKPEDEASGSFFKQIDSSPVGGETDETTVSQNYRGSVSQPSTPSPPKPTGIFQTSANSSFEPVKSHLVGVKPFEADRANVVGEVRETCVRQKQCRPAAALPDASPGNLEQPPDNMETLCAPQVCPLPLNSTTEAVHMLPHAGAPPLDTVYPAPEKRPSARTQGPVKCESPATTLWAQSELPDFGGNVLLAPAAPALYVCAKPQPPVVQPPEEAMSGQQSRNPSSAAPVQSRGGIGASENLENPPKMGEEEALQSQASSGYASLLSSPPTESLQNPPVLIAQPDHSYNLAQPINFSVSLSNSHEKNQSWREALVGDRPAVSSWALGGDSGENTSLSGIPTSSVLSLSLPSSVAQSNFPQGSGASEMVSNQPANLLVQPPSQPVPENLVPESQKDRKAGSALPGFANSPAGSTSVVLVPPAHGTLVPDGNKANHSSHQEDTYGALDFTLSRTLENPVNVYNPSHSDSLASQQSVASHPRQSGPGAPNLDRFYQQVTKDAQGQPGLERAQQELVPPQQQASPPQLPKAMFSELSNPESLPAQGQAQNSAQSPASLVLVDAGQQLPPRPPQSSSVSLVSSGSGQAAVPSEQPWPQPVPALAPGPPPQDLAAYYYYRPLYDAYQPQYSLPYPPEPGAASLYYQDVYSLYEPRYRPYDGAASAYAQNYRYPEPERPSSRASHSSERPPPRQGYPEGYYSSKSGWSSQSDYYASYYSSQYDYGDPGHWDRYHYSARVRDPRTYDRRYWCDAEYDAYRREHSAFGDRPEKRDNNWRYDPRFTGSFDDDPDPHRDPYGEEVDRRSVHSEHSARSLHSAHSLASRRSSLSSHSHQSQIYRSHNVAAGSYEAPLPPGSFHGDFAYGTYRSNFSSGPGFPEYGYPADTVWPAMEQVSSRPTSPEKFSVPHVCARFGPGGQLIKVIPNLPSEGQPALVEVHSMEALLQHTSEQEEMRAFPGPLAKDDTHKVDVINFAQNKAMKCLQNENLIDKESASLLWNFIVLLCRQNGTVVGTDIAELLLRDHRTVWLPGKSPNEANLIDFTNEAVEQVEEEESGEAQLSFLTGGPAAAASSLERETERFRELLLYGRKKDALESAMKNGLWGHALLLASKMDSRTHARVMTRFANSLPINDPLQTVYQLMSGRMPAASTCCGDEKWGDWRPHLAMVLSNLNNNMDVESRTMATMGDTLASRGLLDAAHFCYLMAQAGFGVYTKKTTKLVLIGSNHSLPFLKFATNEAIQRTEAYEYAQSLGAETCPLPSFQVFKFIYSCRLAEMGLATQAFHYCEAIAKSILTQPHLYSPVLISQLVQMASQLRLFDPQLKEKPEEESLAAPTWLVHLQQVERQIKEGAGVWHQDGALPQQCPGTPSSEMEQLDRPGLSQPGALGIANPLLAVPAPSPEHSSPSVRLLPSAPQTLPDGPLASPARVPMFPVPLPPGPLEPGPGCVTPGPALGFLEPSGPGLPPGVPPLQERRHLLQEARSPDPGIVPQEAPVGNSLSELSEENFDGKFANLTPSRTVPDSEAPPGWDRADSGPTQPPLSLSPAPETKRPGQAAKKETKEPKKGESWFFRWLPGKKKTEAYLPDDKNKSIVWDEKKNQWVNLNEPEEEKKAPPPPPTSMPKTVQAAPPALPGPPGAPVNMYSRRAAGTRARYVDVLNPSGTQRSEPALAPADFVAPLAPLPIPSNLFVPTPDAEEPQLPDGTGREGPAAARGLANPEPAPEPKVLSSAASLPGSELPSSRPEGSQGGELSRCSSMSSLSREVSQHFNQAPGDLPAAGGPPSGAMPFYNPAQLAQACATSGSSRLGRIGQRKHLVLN
Sequence of UniProt O75792 (O75792 whole entry, looked up): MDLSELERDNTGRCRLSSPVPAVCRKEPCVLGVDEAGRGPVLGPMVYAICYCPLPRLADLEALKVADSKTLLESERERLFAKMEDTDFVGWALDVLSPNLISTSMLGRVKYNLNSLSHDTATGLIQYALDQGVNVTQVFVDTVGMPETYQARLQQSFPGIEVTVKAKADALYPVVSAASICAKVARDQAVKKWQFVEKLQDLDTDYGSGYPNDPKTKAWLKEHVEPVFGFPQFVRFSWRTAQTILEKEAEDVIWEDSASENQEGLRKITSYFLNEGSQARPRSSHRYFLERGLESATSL
Sequence of UniProt Q92696 (Q92696 whole entry, looked up): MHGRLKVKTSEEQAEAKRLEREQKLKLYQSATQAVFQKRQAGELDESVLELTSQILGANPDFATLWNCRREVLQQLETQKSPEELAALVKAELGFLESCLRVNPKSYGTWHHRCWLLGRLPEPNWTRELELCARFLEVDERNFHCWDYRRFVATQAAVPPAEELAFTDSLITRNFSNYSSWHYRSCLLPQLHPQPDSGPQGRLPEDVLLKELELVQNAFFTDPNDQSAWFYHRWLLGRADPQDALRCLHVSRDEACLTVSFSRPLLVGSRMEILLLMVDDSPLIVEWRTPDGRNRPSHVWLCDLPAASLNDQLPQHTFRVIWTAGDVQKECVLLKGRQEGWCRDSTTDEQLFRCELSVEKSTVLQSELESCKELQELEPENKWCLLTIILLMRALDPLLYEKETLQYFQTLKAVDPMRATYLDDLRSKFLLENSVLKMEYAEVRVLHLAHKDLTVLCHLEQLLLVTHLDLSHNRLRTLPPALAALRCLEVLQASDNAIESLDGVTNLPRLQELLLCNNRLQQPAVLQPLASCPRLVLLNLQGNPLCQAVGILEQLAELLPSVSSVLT
Sequence of UniProt Q9BWF3 (Q9BWF3 whole entry, looked up): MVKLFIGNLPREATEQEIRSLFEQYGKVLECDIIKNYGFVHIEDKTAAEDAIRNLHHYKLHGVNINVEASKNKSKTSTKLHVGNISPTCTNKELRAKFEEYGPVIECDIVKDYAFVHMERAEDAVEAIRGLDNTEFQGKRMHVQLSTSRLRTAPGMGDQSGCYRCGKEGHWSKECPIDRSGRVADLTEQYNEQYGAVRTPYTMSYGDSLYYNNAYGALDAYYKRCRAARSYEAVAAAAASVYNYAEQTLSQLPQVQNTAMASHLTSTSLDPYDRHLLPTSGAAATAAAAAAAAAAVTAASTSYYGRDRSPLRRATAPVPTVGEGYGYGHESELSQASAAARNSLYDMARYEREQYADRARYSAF
Sequence of UniProt Q9HB90 (Q9HB90 whole entry, looked up): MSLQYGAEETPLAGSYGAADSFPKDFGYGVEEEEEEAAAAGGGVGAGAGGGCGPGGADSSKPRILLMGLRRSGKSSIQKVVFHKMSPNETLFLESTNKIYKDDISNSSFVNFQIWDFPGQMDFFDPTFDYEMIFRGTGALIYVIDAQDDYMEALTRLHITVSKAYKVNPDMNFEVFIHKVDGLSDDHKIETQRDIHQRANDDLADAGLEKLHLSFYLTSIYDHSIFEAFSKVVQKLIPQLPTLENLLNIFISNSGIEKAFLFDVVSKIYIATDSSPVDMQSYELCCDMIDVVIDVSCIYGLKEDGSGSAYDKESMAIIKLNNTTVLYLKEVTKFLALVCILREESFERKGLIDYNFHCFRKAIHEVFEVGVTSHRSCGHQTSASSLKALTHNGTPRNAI
Sequence of UniProt Q8IZQ5 (Q8IZQ5 whole entry, looked up): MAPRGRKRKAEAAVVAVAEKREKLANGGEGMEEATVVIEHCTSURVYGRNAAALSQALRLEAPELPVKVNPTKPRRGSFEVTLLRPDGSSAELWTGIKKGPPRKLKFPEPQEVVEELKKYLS
Sequence of UniProt P52306 (P52306 whole entry, looked up): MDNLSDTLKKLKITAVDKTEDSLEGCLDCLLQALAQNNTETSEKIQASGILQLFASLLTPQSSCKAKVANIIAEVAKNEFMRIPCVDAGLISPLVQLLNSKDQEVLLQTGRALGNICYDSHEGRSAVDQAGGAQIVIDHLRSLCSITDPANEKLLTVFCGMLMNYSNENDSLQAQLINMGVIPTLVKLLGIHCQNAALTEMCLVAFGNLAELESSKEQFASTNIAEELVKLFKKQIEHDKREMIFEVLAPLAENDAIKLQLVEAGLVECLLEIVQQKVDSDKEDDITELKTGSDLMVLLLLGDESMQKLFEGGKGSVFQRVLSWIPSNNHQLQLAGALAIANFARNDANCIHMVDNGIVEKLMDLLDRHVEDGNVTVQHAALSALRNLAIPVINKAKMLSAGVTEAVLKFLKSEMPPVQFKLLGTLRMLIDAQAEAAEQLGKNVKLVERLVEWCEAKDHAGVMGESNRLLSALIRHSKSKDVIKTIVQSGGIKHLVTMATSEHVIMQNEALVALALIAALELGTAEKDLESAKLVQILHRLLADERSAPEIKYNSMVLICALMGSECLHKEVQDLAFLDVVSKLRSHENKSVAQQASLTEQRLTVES

Target | log2 fold change [1] | log2 fold change [2] | log2 fold change [3] | log2 fold change [4] | log2 fold change [5] | log2 fold change [6] | log2 fold change [7] | log2 fold change [8] | log2 fold change [9] | log2 fold change [10]
RBM8A (UniProt Q9Y5S9) | 0.011 | -0.002 | 0.188 | 0.045 | -0.032 | 0.075 | -0.043 | -0.006 | 0.025 | 0.012
SIK3 (UniProt H0Y4E8) | 0.027 | 0.157 | -0.007 | 0.064 | -0.009 | -0.072 | 0.023 | -0.114 | 0.056 | 0.01
SLC18B1 (UniProt Q6NT16) | 0.021 | 0.023 | 0.02 | 0.04 | 0.061 | 0.094 | -0.012 | -0.071 | 0.012 | 0.056
RHEB (UniProt Q15382) | 0.047 | 0.04 | -0.008 | -0.054 | -0.032 | 0.002 | -0.084 | -0.011 | 0.025 | 0
SETMAR (UniProt Q53H47) | -0.007 | -0.132 | -0.029 | -0.402 | 0.006 | -0.026 | -0.004 | 0.005 | 0.198 | -0.084
RSL1D1 (UniProt O76021) | -0.086 | 0.05 | 0.481 | 0.06 | 0.004 | 0.83 (active) | 0.359 | 0.097 | 0.117 | 0.079
REEP4 (UniProt Q9H6H4) | 0.047 | -0.068 | 0.034 | 0.018 | -0.122 | 0.008 | 0.086 | -0.014 | -0.013 | -0.01
RPS16 (UniProt P62249) | -0.085 | 0.004 | 0.193 | 0.05 | 0.108 | 0.185 | 0.126 | 0.056 | 0.033 | 0.004
ROR2 (UniProt Q01974) | 0.034 | -0.071 | -0.06 | -0.025 | -0.023 | -0.107 | -0.012 | 0.084 | 0.03 | -0.121
SIRT2 (UniProt Q8IXJ6) | 0.031 | 0.136 | -0.023 | -0.015 | -0.038 | -0.015 | -0.033 | 0.181 | 0.014 | 0.025
SETD3 (UniProt Q86TU7) | 0.008 | 0.012 | -0.071 | -0.056 | 0.014 | -0.004 | 0.022 | 0.032 | -0.009 | 0
RABGGTA (UniProt Q92696) | 0.013 | 0.102 | -0.079 | -0.044 | -0.034 | -0.034 | -0.015 | 0.001 | 0.004 | -0.024
RAP1GDS1 isoform 5 (UniProt P52306) | 0.004 | -0.077 | -0.069 | -0.01 | 0.006 | -0.017 | -0.006 | -0.024 | 0.176 | 0.139
SART3, A0A499FI31 | -0.011 | -0.13 | -0.291 (active) | 0.035 | 0.021 | -0.448 (active) | -0.156 | -0.041 | 0.025 | 0.001
SEC16A isoform 5 (UniProt O15027) | -0.08 | -0.049 | 0.028 | 0.052 | -0.085 | -0.016 | 0.22 | 0.09 | 0.119 | -0.018
SELENOH (UniProt Q8IZQ5) | 0.124 | -0.171 | 0.066 | 0.032 | -0.063 | -0.026 | -0.011 | 0.022 | 0.011 | -0.038
SEC23IP (UniProt Q9Y6Y8) | -0.097 | -0.048 | -0.157 | 0.043 | -0.092 | -0.156 | -0.019 | -0.045 | 0.058 | 0.025
RBM4 (UniProt Q9BWF3) | 0.024 | -0.1 | -0.037 | 0.017 | -0.052 | -0.055 | 0.157 | -0.036 | 0.063 | 0.025
RMC1 (UniProt Q96DM3) | -0.002 | -0.01 | -0.105 | 0.007 | 0.014 | -0.041 | 0.029 | 0.014 | -0.013 | -0.018
RRAGC (UniProt Q9HB90) | 0.023 | 0.006 | -0.013 | -0.025 | -0.014 | -0.005 | -0.058 | -0.063 | 0.036 | -0.005
RTN4IP1 (UniProt Q8WWV3) | -0.264 | 0.43 | -0.27 | 0.611 (active) | -0.066 | -0.157 | -0.178 | -0.069 | 0.02 | 0.007
RNASEH2A (UniProt O75792) | -0.071 | 0.029 | -0.107 | 0.033 | 0.029 | 0.117 | 0.018 | 0.033 | -0.003 | 0.096
RB1CC1 (UniProt Q8TDY2) | -0.065 | -0.108 | -0.025 | 0.117 | -0.051 | -0.042 | 0.09 | 0.049 | -0.104 | -0.025
RAC1 (UniProt P63000) | 0.097 | -0.041 | -0.031 | 0.057 | -0.009 | -0.012 | 0.075 | 0.043 | -0.064 | -0.037
SLBP (UniProt Q14493) | -0.083 | -0.077 | -0.091 | 0.117 | 0.113 | -0.128 | -0.158 | 0.02 | 0.113 | 0
RANBP2 (UniProt P49792) | -0.011 | -0.06 | -0.079 | -0.016 | 0.886 | -0.009 | -0.028 | -0.016 | -0.045 | -0.03
SAFB2 (UniProt Q14151) | -0.055 | -0.028 | 0.149 | -0.048 | -0.022 | 0.144 | 0.1 | -0.067 | 0.029 | -0.005
SH3GL1 (UniProt Q99961) | -0.157 | -0.163 | -0.118 | 0.092 | -0.035 | -0.116 | 0.022 | 0.054 | 0.062 | -0.043
RDH10 (UniProt Q8IZV5) | 0.005 | 0.016 | -0.043 | 0.04 | 0.068 | -0.002 | -0.034 | 0.072 | -0.011 | -0.063
